Laboratory results reported in PubChem BioAssay (Tox21).
Results filed as inconclusive are left out. Where a call stands in place of a potency, no number is given. Calls of active or inactive are those of the source. Unless noted, calls come from the whole dose curve.

Key:
[1] = qHTS assay to identify small molecule agonists of the sonic hedgehog signaling (Shh) pathway (AID 1259368);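 note: NIH/3T3-derived 3T3Gli1-Luc cells carrying a stable Gli1-driven firefly luciferase reporter; series mostly up to about 92 µM; nearly all actives have a fitted effect of over 15% in size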
Procedure, shortened: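 3T3Gli1-Luc (NIH/3T3 clone, stable Gli1-Luc); 4 hr pre-incubation, then cpd in DMSO 24 hr, 37 C/5% CO2; luciferase reagent 30 min RT; luminescence.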

[2] = qHTS assay to identify small molecule antagonists of the sonic hedgehog signaling (Shh) pathway (AID 1259369); note: nearly all actives have a fitted effect of over 45% in size; note: potency is the fitted concentration of half-maximal effect
Procedure, shortened: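 3T3Gli1-Luc, conditioned-medium-stimulated, 24hr cpd, 37C/5% CO2; Gli1-driven firefly Luc luminescence after 30min RT with luciferase reagent. Cells plated 4hr before cpd.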

[3] = qHTS assay to identify small molecule agonists of the androgen receptor (AR) signaling pathway in the presence of an antagonist - cell viability counter screen (AID 1259379; active = well fitted curve in the direction sought with a large enough effect in the repeat runs; an effect the other way counts as inactive or inconclusive; note: nearly all actives have a fitted effect of over 25% in size; note: potency is the fitted concentration of half-maximal effect)
Procedure, shortened: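 Cells: MDA-kb2 (MMTV-luc, AR and GR elements), 3,000/well, 5 hr settle. Added: nilutamide 3.0uM final, then compounds (15 conc.). Incubation: 16 hr, 37C, no CO2. Read-out: CellTiter-Fluor, 1 hr, fluorescence.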

[4] = qHTS assay to identify small molecule agonists of the estrogen receptor beta (ER-beta) signaling pathway - cell viability counter screen (AID 1259380; active = well fitted curve in the direction sought with a large enough effect in the repeat runs; an effect the other way counts as inactive or inconclusive; note: nearly all actives have a fitted effect of over 30% in size; note: potency is the fitted concentration of half-maximal effect)
Procedure, shortened: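 HEK293T ER-beta-UAS-bla; 2% CS-FBS; 6 hr pre-plate, 16 hr cpd at 37C/5% CO2; LiveBLAzer read first, then CellTiter-Glo 30 min RT, luminescence.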

[5] = target: Androgen receptor (Homo sapiens) (UniProt P10275); assay: qHTS assay to identify small molecule agonists of the androgen receptor (AR) signaling pathway in the presence of an antagonist (AID 1259381); note: nearly all actives have a fitted effect of over 15% in size; note: potency is the fitted concentration of half-maximal effect
Procedure, shortened: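 MDA-kb2 cells, 3,000/well, rested 5hr at 37C/0% CO2 → nilutamide 3.0uM final or buffer → compounds, 15 conc. → 16hr at 37C → ONE-Glo, 30min RT → luminescence.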

[6] = qHTS assay to identify small molecule antagonists of the estrogen receptor beta (ER-beta) signaling pathway - cell viability counter screen (AID 1259382; active = well fitted curve in the direction sought with a large enough effect in the repeat runs; an effect the other way counts as inactive or inconclusive; note: series mostly up to about 92 µM; nearly all actives have a fitted effect of over 55% in size)
Procedure, shortened: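 Cells: ER-beta-UAS-bla HEK293T, 2,000/well, 2% CS-FBS, 6 hr settle. Cpd + E2 (1nM final), 16 hr, 37C/5% CO2. Bla FRET substrate 2 hr RT, then CellTiter-Glo 30 min RT, luminescence.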

[7] = target: Estrogen receptor (Homo sapiens) (UniProt P03372); assay: qHTS assay to identify small molecule agonists of the estrogen receptor alpha (ER-alpha) signaling pathway in the presence of an antagonist (AID 1259383); note: top concentration of the series differs between compounds; nearly all actives have a fitted effect of over 15% in size
Procedure, shortened: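 VM7Luc4E2, endog. ER-alpha + 4×ERE-luc; charcoal-stripped FBS, phenol red-free, 5 d; 24hr plating; +10.0nM ICI-182,780 (final); cpds 15 conc, 22hr, 37C/5% CO2; ONE-Glo luminescence.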

[8] = qHTS assay to identify small molecule agonists or antagonists of the thyroid stimulating hormone receptor (TSHR) signaling pathway - wild type cell line counter screen (AID 1259384)
Procedure, shortened: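 Wild-type Hek293 cells, 800/well, 18 h at 37C, then compound with Ro20-1724 for 30 min RT. cAMP by HTRF (cAMP-d2/anti-cAMP cryptate), 1 h RT, fluorescence read. 15 concentrations, triplicates.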

[9] = target: Thyrotropin receptor (Homo sapiens) (UniProt P16473); assay: qHTS assay to identify small molecule antagonists of the thyroid stimulating hormone receptor (TSHR) signaling pathway (AID 1259385); note: nearly all actives have a fitted effect of over 20% in size; note: potency is the fitted concentration of half-maximal effect
Procedure, shortened: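 TSHR-HEK293 cells (800/well) plated 18 h, then compounds with Ro20-1724 and TSH at 1.5 ng/mL final, 30 min at room temperature. cAMP quantified by HTRF (cAMP-d2/anti-cAMP-cryptate, 1 h); 15 concentrations in triplicate.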

[10] = qHTS assay to identify small molecule agonists of the estrogen receptor alpha (ER-alpha) signaling pathway in the presence of an antagonist - cell viability counter screen (AID 1259386; active = well fitted curve in the direction sought with a large enough effect in the repeat runs; an effect the other way counts as inactive or inconclusive;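 note: cells exposed to compounds for 22 h at 37 °C before the viability read; nearly all actives have a fitted effect of over 30% in size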; note: potency is the fitted concentration of half-maximal effect)
Procedure, shortened: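 VM7Luc4E2, stripped-serum pre-culture 5 d; 24hr plating; +ICI-182,780 10.0nM final; cpds 15 conc, 22hr, 37C/5% CO2; CellTiter-Fluor added at 21hr, fluorescence 1hr later.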

[11] = target: Progesterone receptor (Homo sapiens) (UniProt P06401); assay: qHTS assay to identify small molecule agonists of the progesterone receptor (PR) signaling pathway (AID 1346784); note: nearly all actives have a fitted effect of over 30% in size
Procedure, shortened: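 Agonist mode, quantitative HTS format in a HEK 293T line expressing a UAS-controlled beta-lactamase reporter; 16 hr compound exposure at 37C in 2% charcoal-stripped FBS, then LiveBLAzer B/G FRET fluorescence.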

[12] = target: Progesterone receptor (Homo sapiens) (UniProt P06401); assay: qHTS assay to identify small molecule antagonists of the progesterone receptor (PR) signaling pathway (AID 1346795; active = well fitted inhibition curve with a large enough effect in the signal ratio in the repeat runs, not every such curve was filed as active; the % refers to the signal ratio; note: potency is the fitted concentration of half-maximal effect)
Procedure, shortened: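 HEK293T PR-UAS-bla reporter cells in charcoal-stripped serum (2%) received compound after a 6 hr settling period, followed by R5020 agonist at 1 nM final; 16 hr incubation preceded the FRET substrate step and fluorescence measurement.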

[13] = qHTS assay to identify small molecule antagonists of the progesterone receptor (PR) signaling pathway - cell viability counter screen (AID 1346798; active = well fitted curve in the direction sought with a large enough effect in the repeat runs; an effect the other way counts as inactive or inconclusive; note: series mostly up to about 92 µM; nearly all actives have a fitted effect of over 50% in size)
Procedure, shortened: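 Same-well multiplex: after 16 hr at 37C with compound and R5020 stimulation, HEK293T cells carrying a UAS-bla reporter received LiveBLAzer substrate (2 hr RT), then CellTiter-Glo (30 min RT) for luminescent viability.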

[14] = qHTS assay to identify small molecule antagonists of the TGF-beta/Smad signaling pathway - cell viability counter screen (AID 1346824; active = well fitted curve in the direction sought with a large enough effect in the repeat runs; an effect the other way counts as inactive or inconclusive; note: nearly all actives have a fitted effect of over 50% in size)
Procedure, shortened: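 SBE-bla HEK 293T cells, incubated overnight, then compound plus 0.25 ng/mL TGF-beta1 (stock added) for 5 hr at 37 C. Viability was read in the same wells by CellTiter-Glo luminescence after 30 min at room temperature.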

[15] = qHTS assay to identify small molecule agonists of the TGF-beta/Smad signaling pathway - cell viability counter screen (AID 1346829; active = well fitted curve in the direction sought with a large enough effect in the repeat runs; an effect the other way counts as inactive or inconclusive; note: top concentration of the series differs between compounds; nearly all actives have a fitted effect of over 45% in size)
Procedure, shortened: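 Tox21 qHTS format: SBE-bla HEK 293T cells treated with DMSO-dissolved compounds for 5 hr; CellTiter-Glo luminescence after 30 min at room temperature.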

[16] = qHTS assay to identify small molecule agonists of the TGF-beta/Smad signaling pathway (AID 1346859; active = well fitted activation curve with a large enough effect in the signal ratio in the repeat runs, not every such curve was filed as active; the % refers to the signal ratio; note: series mostly up to about 77 µM)
Procedure, shortened: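 Smad-responsive beta-lactamase reporter cells (HEK 293T) received compounds from DMSO stocks after overnight attachment, were incubated 5 hr, then treated 2 hr with FRET substrate before dual-emission fluorescence measurement (405 nm excitation).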

[17] = target: Estrogen receptor beta (Homo sapiens) (UniProt Q92731); assay: qHTS assay to identify small molecule agonists of the estrogen receptor beta (ER-beta) signaling pathway (AID 1259377; active = well fitted activation curve with a large enough effect in the signal ratio in the repeat runs, not every such curve was filed as active; the % refers to the signal ratio)
Procedure, shortened: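 A UAS-controlled beta-lactamase reporter in ER-beta-UAS-bla HEK293T cells reports receptor activation. Compounds act for 16 hr at 37C in 2% charcoal-stripped serum, and a FRET substrate is read by fluorescence after 2 hours.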

[18] = target: Estrogen receptor beta (Homo sapiens) (UniProt Q92731); assay: qHTS assay to identify small molecule antagonists of the estrogen receptor beta (ER-beta) signaling pathway (AID 1259378; active = well fitted inhibition curve with a large enough effect in the signal ratio in the repeat runs, not every such curve was filed as active; the % refers to the signal ratio; note: potency is the fitted concentration of half-maximal effect)
Procedure, shortened: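 ER-beta-UAS-bla HEK293T cells in 2% charcoal-stripped FBS medium treated with compound plus 1nM final 17-beta-estradiol for 16 hr at 37C. Beta-lactamase reporter read by FRET substrate fluorescence after 2 hours at room temperature.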

[19] = target: Thyrotropin-releasing hormone receptor (Homo sapiens) (UniProt P34981); assay: qHTS assay to identify small molecule antagonists of the thyrotropin-releasing hormone receptor (TRHR) signaling pathway (AID 1346877; active = well fitted inhibition curve with a large enough effect in the repeat runs, not every such curve was filed as active; note: series mostly up to about 51 µM)
Procedure, shortened: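 Intracellular calcium fluorescence, read kinetically every second over 3 min, reports TRH-evoked signalling in HEK293 cells carrying TRHR. Test compounds were added 5 min ahead of a 1 nM TRH challenge.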

[20] = qHTS assay to identify small molecule agonists of the progesterone receptor (PR) signaling pathway - cell viability counter screen (AID 1346799); note: potency is the fitted concentration of half-maximal effect; nearly all actives have a fitted effect of over 45% in size
Procedure, shortened: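 Counter screen for cytotoxicity: compound-treated PR-UAS-bla HEK293T cells (16 hr, 37C, 5% CO2) were assayed with CellTiter-Glo, luminescence measured after 30 min at room temperature.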

Sequence of Estrogen receptor beta (Homo sapiens) (Q92731 whole entry, looked up): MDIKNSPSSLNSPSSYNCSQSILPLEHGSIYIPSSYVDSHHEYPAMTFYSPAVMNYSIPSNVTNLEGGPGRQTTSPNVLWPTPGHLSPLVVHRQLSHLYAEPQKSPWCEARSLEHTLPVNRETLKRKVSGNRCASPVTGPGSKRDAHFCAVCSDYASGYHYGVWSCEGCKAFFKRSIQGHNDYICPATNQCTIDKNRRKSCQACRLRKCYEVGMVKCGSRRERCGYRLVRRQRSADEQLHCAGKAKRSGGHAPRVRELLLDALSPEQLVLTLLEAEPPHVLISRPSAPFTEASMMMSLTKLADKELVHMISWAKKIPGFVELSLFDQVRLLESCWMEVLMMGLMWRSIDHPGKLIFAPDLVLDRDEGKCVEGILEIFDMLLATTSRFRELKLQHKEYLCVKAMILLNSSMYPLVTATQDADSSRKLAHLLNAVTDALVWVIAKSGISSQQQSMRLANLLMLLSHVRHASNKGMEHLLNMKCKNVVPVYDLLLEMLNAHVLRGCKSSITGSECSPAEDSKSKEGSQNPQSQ
Sequence of Thyrotropin receptor (Homo sapiens) (P16473 whole entry, looked up): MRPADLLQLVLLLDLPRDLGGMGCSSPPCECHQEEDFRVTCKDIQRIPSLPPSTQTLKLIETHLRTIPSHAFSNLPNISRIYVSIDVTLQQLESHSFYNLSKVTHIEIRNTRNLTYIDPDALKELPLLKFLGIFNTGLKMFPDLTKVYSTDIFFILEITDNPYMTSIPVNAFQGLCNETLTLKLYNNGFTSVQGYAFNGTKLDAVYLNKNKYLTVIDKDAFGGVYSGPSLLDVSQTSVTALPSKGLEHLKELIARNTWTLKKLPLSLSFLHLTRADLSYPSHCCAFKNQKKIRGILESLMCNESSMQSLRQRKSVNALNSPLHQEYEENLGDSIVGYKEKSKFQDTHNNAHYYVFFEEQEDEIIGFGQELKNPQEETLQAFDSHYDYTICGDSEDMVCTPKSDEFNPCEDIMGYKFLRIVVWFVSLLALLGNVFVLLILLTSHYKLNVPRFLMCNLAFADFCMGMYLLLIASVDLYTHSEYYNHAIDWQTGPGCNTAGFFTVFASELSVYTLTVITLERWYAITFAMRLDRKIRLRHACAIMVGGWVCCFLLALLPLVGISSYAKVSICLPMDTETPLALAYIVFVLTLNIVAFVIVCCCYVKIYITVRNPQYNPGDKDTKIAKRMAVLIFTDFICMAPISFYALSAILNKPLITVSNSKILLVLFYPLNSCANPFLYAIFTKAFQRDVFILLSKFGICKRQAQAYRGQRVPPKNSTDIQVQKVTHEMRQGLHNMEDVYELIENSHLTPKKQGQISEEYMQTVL
Sequence of Thyrotropin-releasing hormone receptor (Homo sapiens) (P34981 whole entry, looked up): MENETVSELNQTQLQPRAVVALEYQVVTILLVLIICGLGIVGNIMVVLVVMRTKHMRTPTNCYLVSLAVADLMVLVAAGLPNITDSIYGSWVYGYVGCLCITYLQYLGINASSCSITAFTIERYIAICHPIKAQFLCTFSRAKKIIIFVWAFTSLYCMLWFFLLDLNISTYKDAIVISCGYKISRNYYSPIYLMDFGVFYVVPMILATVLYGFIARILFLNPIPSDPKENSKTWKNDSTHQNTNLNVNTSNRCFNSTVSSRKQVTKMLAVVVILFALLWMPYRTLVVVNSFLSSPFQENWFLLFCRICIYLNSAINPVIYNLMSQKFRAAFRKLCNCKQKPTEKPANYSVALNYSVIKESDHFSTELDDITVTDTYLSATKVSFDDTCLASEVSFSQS
Sequence of Androgen receptor (Homo sapiens) (P10275 whole entry, looked up): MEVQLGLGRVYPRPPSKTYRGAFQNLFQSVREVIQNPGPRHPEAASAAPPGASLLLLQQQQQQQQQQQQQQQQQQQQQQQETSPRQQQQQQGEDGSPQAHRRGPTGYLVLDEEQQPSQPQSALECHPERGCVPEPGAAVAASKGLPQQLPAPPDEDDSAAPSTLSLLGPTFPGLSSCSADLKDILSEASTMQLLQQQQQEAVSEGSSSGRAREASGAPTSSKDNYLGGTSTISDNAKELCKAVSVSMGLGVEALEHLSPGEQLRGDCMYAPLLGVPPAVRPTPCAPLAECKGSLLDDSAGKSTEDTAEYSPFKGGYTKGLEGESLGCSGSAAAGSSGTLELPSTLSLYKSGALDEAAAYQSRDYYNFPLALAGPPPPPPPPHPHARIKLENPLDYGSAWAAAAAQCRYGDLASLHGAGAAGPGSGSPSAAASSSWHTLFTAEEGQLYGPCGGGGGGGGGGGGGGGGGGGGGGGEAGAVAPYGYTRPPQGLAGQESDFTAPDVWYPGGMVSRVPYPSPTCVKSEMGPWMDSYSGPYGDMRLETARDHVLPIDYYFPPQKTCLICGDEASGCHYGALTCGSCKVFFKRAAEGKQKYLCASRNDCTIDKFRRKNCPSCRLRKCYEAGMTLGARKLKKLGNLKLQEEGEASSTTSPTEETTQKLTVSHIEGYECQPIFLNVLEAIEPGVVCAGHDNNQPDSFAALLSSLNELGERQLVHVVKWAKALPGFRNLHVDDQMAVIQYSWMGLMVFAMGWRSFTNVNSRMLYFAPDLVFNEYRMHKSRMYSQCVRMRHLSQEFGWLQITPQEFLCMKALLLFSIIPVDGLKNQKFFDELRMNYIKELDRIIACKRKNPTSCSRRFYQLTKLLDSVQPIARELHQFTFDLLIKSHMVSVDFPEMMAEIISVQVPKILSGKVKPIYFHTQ
Sequence of Progesterone receptor (Homo sapiens) (P06401 whole entry, looked up): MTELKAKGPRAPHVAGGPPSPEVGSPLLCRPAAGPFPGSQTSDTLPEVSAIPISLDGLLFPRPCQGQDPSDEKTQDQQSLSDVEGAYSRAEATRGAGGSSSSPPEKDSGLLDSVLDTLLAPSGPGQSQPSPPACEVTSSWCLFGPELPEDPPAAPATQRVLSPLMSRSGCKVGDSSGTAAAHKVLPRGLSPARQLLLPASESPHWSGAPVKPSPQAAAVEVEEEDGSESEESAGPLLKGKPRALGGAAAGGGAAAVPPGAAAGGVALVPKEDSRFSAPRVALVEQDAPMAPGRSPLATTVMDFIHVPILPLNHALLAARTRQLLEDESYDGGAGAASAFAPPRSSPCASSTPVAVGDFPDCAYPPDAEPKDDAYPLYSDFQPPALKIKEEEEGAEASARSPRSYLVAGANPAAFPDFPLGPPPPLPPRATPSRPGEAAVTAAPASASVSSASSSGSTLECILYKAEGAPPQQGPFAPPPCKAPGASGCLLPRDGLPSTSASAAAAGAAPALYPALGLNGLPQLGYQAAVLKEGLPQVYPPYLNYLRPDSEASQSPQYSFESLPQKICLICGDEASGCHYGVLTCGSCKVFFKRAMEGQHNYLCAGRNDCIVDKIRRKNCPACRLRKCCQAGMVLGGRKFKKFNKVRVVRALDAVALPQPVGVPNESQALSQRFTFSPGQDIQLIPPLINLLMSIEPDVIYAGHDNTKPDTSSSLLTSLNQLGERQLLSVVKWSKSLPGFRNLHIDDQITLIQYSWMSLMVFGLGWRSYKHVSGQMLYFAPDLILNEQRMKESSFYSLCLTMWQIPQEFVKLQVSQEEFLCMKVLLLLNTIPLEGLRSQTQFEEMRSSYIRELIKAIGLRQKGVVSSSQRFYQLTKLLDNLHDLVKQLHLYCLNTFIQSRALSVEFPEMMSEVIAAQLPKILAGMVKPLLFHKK
Sequence of Estrogen receptor (Homo sapiens) (P03372 whole entry, looked up): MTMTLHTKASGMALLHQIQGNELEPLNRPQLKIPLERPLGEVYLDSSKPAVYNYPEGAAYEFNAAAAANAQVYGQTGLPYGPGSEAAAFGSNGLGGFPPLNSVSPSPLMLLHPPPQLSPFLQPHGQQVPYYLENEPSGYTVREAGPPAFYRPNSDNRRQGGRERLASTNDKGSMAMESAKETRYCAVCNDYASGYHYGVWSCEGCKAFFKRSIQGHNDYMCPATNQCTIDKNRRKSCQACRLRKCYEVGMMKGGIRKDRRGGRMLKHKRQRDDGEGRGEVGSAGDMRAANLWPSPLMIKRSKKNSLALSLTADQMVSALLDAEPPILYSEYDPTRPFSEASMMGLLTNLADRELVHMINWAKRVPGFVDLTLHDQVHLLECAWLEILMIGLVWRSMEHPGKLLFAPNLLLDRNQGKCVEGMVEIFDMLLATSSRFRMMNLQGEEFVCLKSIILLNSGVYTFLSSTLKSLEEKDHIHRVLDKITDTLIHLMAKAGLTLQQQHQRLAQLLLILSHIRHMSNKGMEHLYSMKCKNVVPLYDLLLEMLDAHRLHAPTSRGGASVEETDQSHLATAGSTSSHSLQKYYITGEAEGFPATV

Structure (SMILES)	Potency [1]	Potency [2]	Potency [3]	Potency [4]	Potency [5]	Potency [6]	Potency [7]	outcome [8]	Potency [9]	Potency [10]	Potency [11]	Potency [12]	Potency [13]	Potency [14]	Potency [15]	Potency [16]	Potency [17]	Potency [18]	outcome [19]	Potency [20]
O=C1c2ccccc2C(=O)c2c(O)c(O)cc(O)c21	inactive	inactive	30.6 µM (active)	inactive	inactive	inactive	inactive	inactive	inactive	30.6 µM (active)	inactive	inactive	inactive	inactive	inactive	inactive				
Cc1c(C)c2c(c(C)c1OC(=O)CCC(=O)OCCO)CC[C@@](C)(CCC[C@H](C)CCC[C@H](C)CCCC(C)C)O2	inactive	inactive	inactive					inactive	inactive	inactive				inactive	inactive	inactive	inactive	13.3 µM (active)	inactive	
Clc1ccc(Nc2nnc(Cc3ccncc3)c3ccccc23)cc1	inactive	1.19 µM (active)	inactive			inactive		inactive	inactive	inactive	inactive	26.6 µM (active)		inactive	inactive	inactive	inactive	13.3 µM (active)		
CCCCN(CCN(CCCC)C(=O)N1CCOCC1)C(=O)N1CCOCC1	inactive	13.3 µM (active)	inactive	inactive	inactive	inactive	inactive	inactive		inactive	inactive			inactive	inactive		inactive		inactive	29.8 µM (active)
CC(C)=CCC1C(=O)N(c2ccccc2)N(c2ccccc2)C1=O	inactive	inactive	inactive	inactive			inactive	inactive	inactive	inactive	inactive		inactive	inactive	inactive	inactive	inactive		inactive	
COc1ccc(OC(=O)N(CC(=O)O)Cc2ccc(OCCc3nc(-c4ccccc4)oc3C)cc2)cc1	inactive	inactive	inactive	16.8 µM (active)		inactive	inactive	inactive	inactive	inactive	inactive	inactive		inactive	inactive			23.7 µM (active)	inactive	
CCC(C)(C)OC	inactive	inactive	inactive	inactive		inactive		inactive	inactive	inactive	inactive	inactive	inactive	inactive	inactive	inactive	inactive		inactive	
CN1C[C@H](C(=O)N[C@]2(C)O[C@@]3(O)[C@@H]4CCCN4C(=O)[C@H](Cc4ccccc4)N3C2=O)C[C@@H]2c3cccc4[nH]cc(c34)C[C@H]21	inactive	inactive					inactive	inactive	11.9 µM (active)		inactive			inactive	inactive		inactive		inactive	
CC(C)=CCC/C(C)=C/CC/C(C)=C/C(=O)OCC(=O)[C@@]1(O)CC[C@H]2[C@@H]3CCC4=CC(=O)C=C[C@]4(C)[C@H]3[C@@H](O)C[C@@]21C	inactive	8.41 µM (active)	26.6 µM (active)		0.335 µM (active)	inactive	inactive	inactive			inactive				inactive	inactive	inactive	13.3 µM (active)	inactive	
CC(=O)OCCN(CCOC(C)=O)c1ccc(N=Nc2ccc([N+](=O)[O-])cc2C#N)cc1	inactive	30.6 µM (active)	54.5 µM (active)					inactive			inactive	inactive	inactive	inactive	inactive	inactive	inactive		inactive	
